The source of these data is PubChem BioAssay.

Values without a mark were called inactive. Some of the results follow. Calls of active or inactive are those of the source.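 How the source made its calls, unless noted: active means mean inhibition across replicates above the hit cutoff set by the earlier primary screen (cut at about 15% in these data); inactive means the rest.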

For assay [1], the target named is Protein-arginine deiminase type-4 (Homo sapiens) (UniProt Q9UM07). The experiment in a line: human PAD4 inhibitors, confirmation, biochemical, fluorescence polarization (AID 488796).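 Further: inhibitors block active-site labeling by the probe so polarization falls; 0% = PAD4 with probe and DMSO and 100% = probe without PAD4 enzyme.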 To be noted: recombinant PAD4, RCA probe fluorescence polarization; at 6.36 µM; active compounds read high. A general note: In fluorescence polarisation assays a small probe gives low polarisation when free and higher when bound to something large.

The nature of assay [2]: compounds interfering with TAMRA-BSA probe, counter-screen for TCR-CD3 interaction inhibitor project, biochemical, fluorescence, TAMRA-labeled BSA (AID 652035; in the data active means inhibition above about 23%;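 further: 0% = buffer low control and 100% = reference high control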). To be noted: TAMRA-labeled BSA probe fluorescence counterscreen; at 9.4 µM; active compounds read high. For orientation: A counterscreen serves to expose hits that act by an unwanted route or on another target.
Assay [3] has as its system T-cell receptor (TCR)-CD3 interaction, human. Briefly: TCR-CD3 interaction inhibitors, retest, confirmation, biochemical, fluorescence, TAMRA-labeled TCR probe (AID 652036; in the data active means inhibition above about 19%). Particulars: TAMRA-labeled TCR probe fluorescence binding assay; at 9.4 µM; active compounds read high.
Assay [4] has as its target (Lyso)-N-acylphosphatidylethanolamine lipase (Mus musculus) (UniProt Q8VD66). Briefly: ABHD4 inhibitors, retest, confirmation, biochemical, fluorescence polarization, mouse (AID 720658;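 active means mean inhibition across replicates above the hit cutoff set in the primary screen, cut at about 30% in these data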;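 further: 0% = wild-type ABHD4 with DMSO and 100% = catalytically dead S159A mutant with DMSO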). To be noted: purified mABHD4, FP-Rh probe fluorescence polarization; at 8.92 µM; active compounds read high.
The target in assay [5] is Serine protease HTRA1 (Homo sapiens) (UniProt Q92743). The experiment in a line: HTRA1 protease inhibitors, retest, confirmation, biochemical, fluorescence polarization (AID 540248;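 active means mean inhibition over three repeats above a set limit taken from the earlier primary screen, cut at about 37% in these data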;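 further: 0% = HTRA1 with DMSO and 100% = wells lacking HTRA1; inhibitors block probe binding so polarization drops and inhibition rises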). Particulars: recombinant HTRA1, FP-rhodamine activity-based probe, at 5.96 µM, active compounds read high.
Assay [6] can be described thus: growth loss of phage-infected E. coli expressing H. pylori AddAB, confirmation, AddAB inhibitor project, absorbance, E. coli V3065, T4 phage, triplicate (AID 488942;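 active means mean inhibition above a set limit taken from the earlier primary screen, cut at about 13% in these data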;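 further: higher means less bacterial growth since AddAB block lets phage replicate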). Particulars: OD, at 11.9 µM, active compounds read high, T4 phage with gene 2 nonsense mutations.
Assay [7] in a line: growth loss of RecBCD+ E. coli with mutant T4 phage, counter-screen for AddAB inhibitor project, absorbance, V66 E. coli (AID 488955;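 active means mean inhibition above the mean of solvent-only control wells plus 3 SD, cut at about 4% in these data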;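 further: optical density read after an 18 h incubation at 37 °C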). Particulars: OD growth, at 11.9 µM, active compounds read high.
The nature of assay [8]: bacterial viability inhibition counter-screen, confirmation, counter-screen for AddAB inhibitor project, absorbance (AID 488956; in the data active means inhibition above about 25%). To be noted: absorbance (AddAB counterscreen), at 11.9 µM, active compounds read high.
For assay [9], the target named is Platelet-activating factor acetylhydrolase IB subunit alpha1 (Homo sapiens) (UniProt Q15102). Briefly: PAFAH1B3 enzyme inhibitors, confirmation, biochemical, fluorescence polarization, human (AID 493032;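 active means average inhibition over triplicate runs above the hit cutoff set in the earlier primary screen, cut at about 25% in these data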;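 further: 0% = enzyme with DMSO and 100% = wells lacking PAFAH1B3 protein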). Particulars: recombinant PAFAH1B3, FP-Rh activity-based probe, at 3.39 µM, active compounds read high.
Assay [10] can be described thus: growth loss of phage-infected RecBCD+ E. coli, confirmation, RecBCD inhibitor project, absorbance, E. coli V66, T4 gene 2 phage (AID 651982;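 active means mean inhibition over triplicates exceeding the hit threshold derived in the original primary screen, cut at about 11% in these data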). To be noted: E. coli V66 + T4 2- phage, growth OD; at 11.9 µM; active compounds read high.
A short description of assay [11]: E. coli viability inhibition, counter-screen for RecBCD inhibitor project, absorbance, high throughput (AID 651983; in the data active means inhibition above about 20%;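 further: E. coli strain V66 grown with compound alone and no phage infection; 0% = bacteria with DMSO vehicle only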). To be noted: absorbance (OD) growth, at 11.9 µM, active compounds read high.
The nature of assay [12]: growth loss of phage-infected AddAB-carrying E. coli, confirmation, counter-screen for RecBCD inhibitor project, absorbance, E. coli V3065, T4 phage (AID 651984;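 active means mean inhibition above the solvent-only control wells' mean plus 3 SD, cut at about 22% in these data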;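 further: higher means less bacterial growth from phage killing when AddAB is blocked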). Particulars: E. coli expressing H. pylori AddAB + T4 phage, OD growth; at 11.9 µM; active compounds read high; gene 2 mutant T4, recBCD-deleted host.
A short description of assay [13]: StAR promoter reporter inhibitors, counter-screen for LRH-1 inverse agonist project, cell-based, luminescence, high throughput (AID 651611; in the data active means inhibition above about 28%). To be noted: StAR promoter luciferase reporter counterscreen, at 3.6 µM, active compounds read high.
In assay [14] the target is Nuclear receptor subfamily 5 group A member 2 (Homo sapiens) (UniProt O00482). Briefly: LRH-1 (NR5A2) inverse agonists, retest, confirmation, cell-based, luminescence (AID 651613; in the data active means inhibition above about 42%;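 further: HEK293T cells co-transfected with LRH-1 and StAR promoter luciferase reporter; 0% = vehicle wells and 100% = parental cells lacking receptor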). Particulars: cell-based LRH-1 luciferase reporter, inverse agonism; at 3.6 µM; active compounds read high. For orientation: In a reporter assay the amount or activity of a reporter protein is the signal.

For assay [15], the target named is Steroidogenic factor 1 (Homo sapiens) (UniProt Q13285). Briefly: SF1 (NR5A1) inverse agonists, counter-screen for LRH-1 inverse agonist project, cell-based, luminescence, high throughput (AID 651614; in the data active means inhibition above about 44%;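 further: cells cotransfected with StAR promoter reporter and SF1 expression vector; 0% = vehicle on cells with receptor and 100% = vehicle on cells lacking receptor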). To be noted: cell-based SF1 luciferase reporter, at 3.6 µM, active compounds read high.
Assay [16] in a line: VP16 transactivation reporter inhibitors, counter-screen for LRH-1 inverse agonist project, cell-based, luminescence, high throughput (AID 651615; in the data active means inhibition above about 33%). Particulars: Gal4-VP16 luciferase reporter cells, at 3.6 µM, active compounds read high.

Chain of Platelet-activating factor acetylhydrolase IB subunit alpha1 (Homo sapiens) (Q15102 whole entry, looked up): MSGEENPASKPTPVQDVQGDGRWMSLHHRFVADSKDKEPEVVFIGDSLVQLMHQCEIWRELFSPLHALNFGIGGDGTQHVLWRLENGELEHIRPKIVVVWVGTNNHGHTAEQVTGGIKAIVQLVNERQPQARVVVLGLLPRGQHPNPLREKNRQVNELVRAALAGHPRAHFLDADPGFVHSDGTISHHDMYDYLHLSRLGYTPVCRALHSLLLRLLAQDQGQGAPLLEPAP
Chain of Protein-arginine deiminase type-4 (Homo sapiens) (Q9UM07 whole entry, looked up): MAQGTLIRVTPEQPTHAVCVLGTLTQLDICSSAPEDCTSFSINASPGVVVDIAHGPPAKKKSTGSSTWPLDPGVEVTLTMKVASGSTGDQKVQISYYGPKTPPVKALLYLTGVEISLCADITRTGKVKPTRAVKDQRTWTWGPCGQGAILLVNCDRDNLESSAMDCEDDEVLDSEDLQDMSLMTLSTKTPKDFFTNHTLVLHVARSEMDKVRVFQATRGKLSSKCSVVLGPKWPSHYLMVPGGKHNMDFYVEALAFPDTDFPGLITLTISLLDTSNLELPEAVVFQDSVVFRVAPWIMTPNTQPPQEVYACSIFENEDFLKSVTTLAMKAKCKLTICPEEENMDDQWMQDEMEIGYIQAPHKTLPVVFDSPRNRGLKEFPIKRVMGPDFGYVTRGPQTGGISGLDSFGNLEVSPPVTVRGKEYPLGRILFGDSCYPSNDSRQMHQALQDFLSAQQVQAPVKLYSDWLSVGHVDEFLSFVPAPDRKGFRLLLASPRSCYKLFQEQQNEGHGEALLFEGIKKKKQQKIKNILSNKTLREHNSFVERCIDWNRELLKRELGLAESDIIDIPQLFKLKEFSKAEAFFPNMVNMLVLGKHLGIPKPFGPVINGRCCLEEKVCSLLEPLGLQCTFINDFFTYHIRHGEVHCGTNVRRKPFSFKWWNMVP
Chain of (Lyso)-N-acylphosphatidylethanolamine lipase (Mus musculus) (Q8VD66 whole entry, looked up): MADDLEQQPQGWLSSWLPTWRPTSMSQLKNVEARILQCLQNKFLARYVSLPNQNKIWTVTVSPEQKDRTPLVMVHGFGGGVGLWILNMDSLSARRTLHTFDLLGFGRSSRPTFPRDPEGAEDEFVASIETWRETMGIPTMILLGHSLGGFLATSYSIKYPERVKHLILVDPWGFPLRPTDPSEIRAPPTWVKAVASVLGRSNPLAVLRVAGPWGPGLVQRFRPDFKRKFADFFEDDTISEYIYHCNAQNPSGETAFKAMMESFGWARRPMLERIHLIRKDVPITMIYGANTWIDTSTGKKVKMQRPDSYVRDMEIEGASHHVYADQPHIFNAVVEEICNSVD
Chain of Nuclear receptor subfamily 5 group A member 2 (Homo sapiens) (O00482 whole entry, looked up): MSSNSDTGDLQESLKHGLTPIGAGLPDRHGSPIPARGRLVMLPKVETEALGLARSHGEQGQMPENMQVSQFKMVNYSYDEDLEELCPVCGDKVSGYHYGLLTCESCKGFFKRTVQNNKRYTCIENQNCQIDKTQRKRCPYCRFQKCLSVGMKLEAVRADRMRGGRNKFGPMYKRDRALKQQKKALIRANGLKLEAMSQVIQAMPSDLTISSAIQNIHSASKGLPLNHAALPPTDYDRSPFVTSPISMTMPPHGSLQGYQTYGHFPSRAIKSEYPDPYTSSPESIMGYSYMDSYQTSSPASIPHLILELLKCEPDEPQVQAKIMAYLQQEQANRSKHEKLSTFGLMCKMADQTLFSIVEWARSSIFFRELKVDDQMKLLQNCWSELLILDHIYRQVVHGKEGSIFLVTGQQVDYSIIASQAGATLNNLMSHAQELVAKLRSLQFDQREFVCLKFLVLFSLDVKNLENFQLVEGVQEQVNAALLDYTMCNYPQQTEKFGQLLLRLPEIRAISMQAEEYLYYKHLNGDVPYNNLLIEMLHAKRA
Chain of Steroidogenic factor 1 (Homo sapiens) (Q13285 whole entry, looked up, the tested form may be a part): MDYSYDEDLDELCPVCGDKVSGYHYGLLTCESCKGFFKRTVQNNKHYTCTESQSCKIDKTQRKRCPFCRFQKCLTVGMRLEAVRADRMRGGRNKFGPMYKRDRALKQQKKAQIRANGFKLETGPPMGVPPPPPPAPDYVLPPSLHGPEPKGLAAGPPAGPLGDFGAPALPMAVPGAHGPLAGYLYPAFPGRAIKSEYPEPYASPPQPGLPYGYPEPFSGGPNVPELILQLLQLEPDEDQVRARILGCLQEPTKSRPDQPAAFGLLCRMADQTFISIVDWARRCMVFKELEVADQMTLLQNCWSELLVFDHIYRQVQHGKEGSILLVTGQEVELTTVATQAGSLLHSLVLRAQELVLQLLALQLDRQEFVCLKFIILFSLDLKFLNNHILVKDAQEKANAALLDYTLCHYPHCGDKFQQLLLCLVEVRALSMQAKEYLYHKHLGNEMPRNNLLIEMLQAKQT

With `CC(C)(C)NC(=O)NC(=O)COC(=O)CCC1CCCCC1`, the inhibition in [1] was 2.14%.

Consider `O=C(NCCCO)c1cc2c([nH]c3ccccc32)c(-c2ccc(F)cc2)n1`, for which the inhibition in [1] was 22.4% (active).

Consider `O=c1[nH]n(-c2ccc([N+](=O)[O-])cc2)c(=O)c2ccccc12`, for which the inhibition was 25.3% (active) in assay [1], 59.3% (active) in assay [2], 46% (active) in [3] and 43.2% (active) in [4].

Regarding `Cc1cc2c(cc1C)N(C(=O)CN1C(=O)c3ccccc3C1=O)C(C)(C)c1ssc(=S)c1-2`, the inhibition in assay [1] is 33.7% (active).

In the case of `CC(=O)N(c1ccc2oc(=O)sc2c1)S(=O)(=O)c1ccc(C)cc1`, the inhibition in [1] was 10.9%.

For the compound `Cc1cc(O)ccc1-c1cnc2ccccc2n1`, the inhibition in assay [1] was 29.1% (active).

`CCOc1[nH]n(-c2ccc(Cl)cc2)c(=O)c1C=Nc1ccc(O)cc1`: the values for the inhibition in assay [1] and in [4] were 6.04% and -0.05%, respectively.

`Cn1c(Nc2cccc(Cl)c2)nc2ccccc21`: the inhibition in assay [1] is 4.71%.

With `NC(=O)NC(=O)C(OC(=O)CCNS(=O)(=O)c1ccccc1)c1ccccc1` (stereo unspecified), the inhibition in [5] was 23.1%.

On to `CC(C)(C)NC(=O)COC(=O)c1cc(Cl)ccc1[N+](=O)[O-]`, for which the inhibition in assay [6] is -4.38%; in [7], 0.98%; in [8], -3.45%.

Turning to `ON=C1/C(=N\O)CC2(C/C1=N/O)OCCO2`, the inhibition was 27.1% (active) in assay [9], 1.75% in assay [10], 4.59% in [11] and -10.8% in assay [12].

`CCN(CC)c1ccc(/C=N/Nc2nc(C)cc(C)n2)c(O)c1`: the inhibition in assay [5] was 61.8% (active).

As for `COc1ccc(NC(=O)ON=C2c3ccccc3-c3ccccc32)cc1`, the inhibition in assay [9] is 29% (active).

For `Cc1cccc(N=C2NC(=O)/C(=C/c3cn(C)c4ccccc34)S2)c1`, the inhibition in assay [9] was 17.3%.

`O=C(Nc1ccc(Br)cn1)c1ccc([N+](=O)[O-])o1`: the inhibition was 99.3% (active) in [6]; 11.8% (active) in assay [7]; 30.2% (active) in assay [8]; 11% in assay [13]; 54.7% (active) in assay [14]; 55.6% (active) in [15]. The inhibition was -5.48% in assay [16], 7.78% in assay [10], 9.86% in assay [11] and 81.2% (active) in [12].

As to `Cc1ccc(C(=O)/C=C/Nc2ccc(S(=O)(=O)Nc3onc(C)c3C)cc2)cc1`, the inhibition in assay [6] is 2.14%; in assay [7], 3.94%; in [8], 2.93%.

By inhibition is commonly meant the relative decrease from the control value, in per cent.
